Compound activity deposited in PubChem by National Center for Advancing Translational Sciences (NCATS).
TrxR1 substrate – substrates of rat thioredoxin reductase 1; 0.01% of 390,000 active; Potency, µM (highest dose often 114 µM), inactives show at the highest dose activity change, negative = substrate turnover; purified TrxR1 substrate turnover, NADPH consumption readout; AID 588456; O89049; note: nearly all actives have a fitted effect of over 50% in size
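Rat TrxR1, dispensed at 90 nM, was prereduced with 400 uM NADPH (final) for 5 min at ~22 deg C, then incubated with compound 15 min before 400 uM selenite. A first-read NADPH fluorescence drop versus no-compound background flagged substrates.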
IDH1 R132H inh – inhibitors of human mutant IDH1 R132H. AID 602179. Potency, µM (series often up to 76.6 µM), inactives show at the top dose activity change, negative = inhibition, most hits filed as inhibitors. IDH1-R132H enzyme, NADPH consumption, diaphorase/resazurin fluorescence. 0.093% of 390,000 active; note: nearly all actives have a fitted effect of over 65% in size
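IDH1-R132H (0.5 ug/mL) preincubated 30 min with compound, then NADPH (0.016 mM) and alpha-KG (2 mM) added; 80 min at RT, pH 7.5. Remaining NADPH coupled via diaphorase/resazurin to fluorescence (540/590 nm); concentration-response curves normalized to no-enzyme control.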
Anesthetic bind – candidate novel general anesthetic via apoferritin binding; P02791; apoferritin/1-aminoanthracene competitive binding, fluorescence; Potency, µM (doses to about 77.5 µM), without a hit: at the top dose activity change, negative = displacement, most hits filed as inhibitors; 0.074% of 350,000 active; AID 485281; note: nearly all actives have a fitted effect of over 20% in size
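Horse-spleen apoferritin (10 uM) in 50% saturated 1-aminoanthracene in PBS was incubated 10 min at room temperature with compound. Fluorescence (ex 380, em 535 nm) was normalized to free and bound 1-AMA, with concentration-response fitted by a four-parameter Hill equation.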
TrxR1 inh – rat TrxR1 inhibition; O89049; recombinant rTrxR1, NADPH fluorescence consumption, selenite substrate; Potency, µM (doses to about 114 µM), for the others: at the highest dose activity change, negative = inhibition, actives largely listed as inhibitors; 1% of 390,000 active; note: nearly all actives have a fitted effect of over 65% in size
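Rat TrxR1 (90 nM in the dispensed reagent) was pre-reduced with 400 uM NADPH for 5 min at room temperature, then incubated with compound for 15 min. After 400 uM selenite was added, NADPH fluorescence (Ex 340/Em 450 nm) was followed for 8 min.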
GALK inhibitor – inhibitors of human galactokinase | 0.007% of 270,000 active | Potency, µM (top dose mostly 57.5 µM), for inactives: top-dose activity change, negative = inhibition, hits mostly inhibitors | AID 1868 | Purified GALK, Kinase-Glo residual ATP luminescence | P51570
Target sequence (P51570 whole entry, looked up): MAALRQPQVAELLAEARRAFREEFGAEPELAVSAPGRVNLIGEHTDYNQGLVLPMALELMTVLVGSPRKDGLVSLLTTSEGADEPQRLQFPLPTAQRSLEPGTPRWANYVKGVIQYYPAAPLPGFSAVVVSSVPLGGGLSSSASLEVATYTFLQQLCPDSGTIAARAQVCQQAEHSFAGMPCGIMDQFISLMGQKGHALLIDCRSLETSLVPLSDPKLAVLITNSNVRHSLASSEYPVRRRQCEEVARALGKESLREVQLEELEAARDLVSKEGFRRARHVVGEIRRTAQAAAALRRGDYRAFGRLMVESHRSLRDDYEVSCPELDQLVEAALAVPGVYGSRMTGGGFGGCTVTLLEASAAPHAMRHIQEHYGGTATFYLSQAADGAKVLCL
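GALK at 5 nM final was combined with compound, 35 uM ATP and 100 uM galactose in HEPES pH8.0 with MgCl2 and DTT. The reaction ran one hour at room temperature before luminescent ATP detection.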
PKM2 act – increases activity of human pyruvate kinase M2 | P14618 | purified PKM2, Kinase-Glo ATP luminescence, activation; response scale: 0% is enzyme alone, no compound | Potency, µM (titrated, usually from 57.5 µM), inactives show at the top dose activation, most hits filed as activators | 0.34% of 260,000 active | AID 1631; note: nearly all actives have a fitted effect of over 55% in size
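Purified hPK-M2 (>95%) run at intermediate activity with 0.1 mM ADP and 0.5 mM PEP in 50 mM imidazole pH 7.2, KCl, MgCl2; 1 h room temperature. ATP formed read by Kinase-Glo luminescence; normalized to uninhibited and no-enzyme controls.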
Active calls of the source: *; i = inactive; ? = inconclusive; · = no result shown; [ ] = dose if it differs, or a comment. Only some compounds are listed: those with a hit (about 1.3% of all), similar ones and a draw of the others. Calls come from the whole dose curve; as a rule, active = well fitted curve in the direction sought with a large enough effect; inconclusive = small, poorly fitted or top-dose-only effect, or another doubt; inactive = no such curve, though single readings can be large; an effect the other way counts as inactive or inconclusive. % is set by controls: 0 for no effect and ±100 for the full control effect; potency is the fitted concentration of half-maximal effect.

SMILES | TrxR1 substrate | IDH1 R132H inh | Anesthetic bind | TrxR1 inh | GALK inhibitor | PKM2 act
COc1ccccc1/C=C1\C=Cc2ccccc21 | -13% | · | · | 22µM* | · | ·
Cc1cc(O)c(CN2CCN(c3ccc(F)cc3)CC2)c2oc(=O)cc(C)c12 | 739% | 13% | i | 79µM* | · | ·
O=C1C=C(Nc2ccccc2O)c2ccccc2C1=O | ? | 18% | ? | -6% | -2% | -6%
Cc1cnc2ccccc2c1/C=C/c1ccc(N(C)C)cc1 | -1% | · | · | 11% | · | ·
O=C(NC1CCCCC1)C(c1cccnc1)N(C(=O)CCl)c1ccc(F)cc1 (configuration not stated) | 13% | -1% | 1% | 14µM* | 0% | 0%
Cc1ccc(-c2cc(C(=O)N3CCN(S(=O)(=O)c4ccc(Br)s4)CC3)[nH]n2)c(C)c1 | -1% | 0% | -4% | 7% | · | ·
COC(=O)NCC12CC3CC(C1)CC(CNC(=O)OC)(C3)C2 | 5% | -2% | ? | 35µM* | 6% | -2%
O=C(CCc1ccccc1)c1c(O)cc(O)cc1O | 2% | 22% | ? | 20µM* | -2% | 0%
O=C(Nc1ccccc1SC(=O)c1ccccc1)c1ccccc1 | · | -3% | · | · | · | ·
CCCSc1cc(NCCOC(=O)CCC)c([N+](=O)[O-])c2nonc12 | -4% | 8% | -23% | ? | -1% | 0%
O=C(O)c1cc(-c2cccs2)nn1-c1cccc(Cl)c1 | 8%[57.1 µM] | 10% | 1% | 13%[57.1 µM] | 8% | ·
O=C(/C=C/c1ccc(O)cc1)c1ccc(NC2=C(N3CCCCC3)C(=O)c3ccccc3C2=O)cc1 | -10% | 6% | -21% | 45µM* | -3% | 22%
COc1ccc(CNC(=O)N2CCN(S(=O)(=O)c3ccccc3)CC2)cc1 | -3%[57.1 µM] | -4% | -1% | -5%[57.1 µM] | -2% | ·
Cc1ccc(S(=O)(=O)N2CCCC2C(=O)OCc2ccccc2)cc1 (configuration not stated) | -5% | 2% | -15% | 12% | 3% | 2%
COC(=O)CSc1[nH]c2ccc(Br)cc2c1[N+](=O)[O-] | 6%[57.1 µM] | 2% | -1% | 11µM* | -5% | ?
COc1ccc(OC)c2c(/C=C/c3c(C)[nH]c4ccccc34)ccnc12 | 0% | · | · | 4% | · | ·
C=CCn1c(SCC(=O)NCc2ccco2)nnc1-c1ccc2ccccc2n1 | -7% | 5% | 4% | 79µM* | -1% | ?
COc1ccccc1CN1COc2ccc3c(oc(=O)c4ccccc43)c2C1 | 11% | -1% | -9% | 19% | · | ·
COc1ccc(N/N=C(/C#N)S(=O)(=O)c2nsc(C)c2C#N)cc1 | -20% | 5% | ? | ? | ? | -2%
Cc1ccc2nc(NCc3ccccc3Cl)c3nnnn3c2c1 | 23% | -4% | 8% | 16% | · | ·
Cc1ccc(CNC(=O)CCS(=O)(=O)c2cc(Br)cc3c2N(C(=O)C2CC2)CC3)cc1 | -1% | 0% | -9% | -1% | · | ·
CCOC(=O)c1ccc(N2C(=O)c3n[nH]c(C)c3C2c2ccc(C(C)(C)C)cc2)cc1 (configuration not stated) | 1% | -8% | -3% | 24% | · | ·
C[C@@H]1[C@H](c2ccccc2)OCCS(=O)(=O)N1Cc1ccc(Cl)cc1 | 4% | · | · | 25% | · | ·
COc1cccc2c1NC(C(=O)O)C1CC=CC21 (configuration not stated) | 8% | 13% | -17% | 13µM* | · | 5%
